# Sampled rows, rich in hits. Any-hit rate of the full collection: about 4.2%.
# VDR inh = Inhibitors of the vitamin D receptor (VDR): qHTS. Vitamin D3 receptor (Homo sapiens), P11473. VDR-SRC2-3 peptide fluorescence polarization, 2 h. Potency, µM, for inactives: max response, negative = inhibition, usual class: inhibitors. 0.93% of 400,000 active
# Target sequence (P11473 whole entry, looked up): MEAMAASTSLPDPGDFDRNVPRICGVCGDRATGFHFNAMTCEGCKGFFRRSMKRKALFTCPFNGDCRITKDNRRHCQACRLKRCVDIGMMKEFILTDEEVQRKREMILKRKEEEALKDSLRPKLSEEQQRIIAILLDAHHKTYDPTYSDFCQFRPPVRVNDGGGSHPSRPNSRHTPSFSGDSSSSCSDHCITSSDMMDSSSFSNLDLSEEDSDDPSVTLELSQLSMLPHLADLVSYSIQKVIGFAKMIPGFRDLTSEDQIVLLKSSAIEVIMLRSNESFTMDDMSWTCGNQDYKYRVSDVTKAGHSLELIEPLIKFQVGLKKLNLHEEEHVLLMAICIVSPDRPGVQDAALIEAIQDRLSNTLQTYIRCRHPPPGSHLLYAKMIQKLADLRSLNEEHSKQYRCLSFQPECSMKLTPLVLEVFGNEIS
#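 After 23 nl compound addition and a short centrifugation, plates sat for 2 hours at ambient temperature; polarization of fluorescence then indicated loss of VDR binding to peptide SRC2-3.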
# ALOX12 inh = Primary qHTS assay for inhibitors of human arachidonate 12S-lipoxygenase (ALOX12): Round 2; Polyunsaturated fatty acid lipoxygenase ALOX12 (Homo sapiens), P18054; purified 12hLO, xylenol orange hydroperoxide absorbance; Potency, µM (titrated, usually from 108 µM), for inactives: at the highest dose activity change, negative = inhibition, usual class: inhibitors; 1.1% of 580,000 active; AID 1671190, 2021
#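 Purified human 12hLO (150 nM final) in 25 mM Hepes, 0.01% Triton X-100, pH 7.0 was preincubated 15 min at room temperature with compound. Then 40 uM arachidonic acid was added, 30 min. Hydroperoxide was read by Fe-XO absorbance ratio 573/405 nm.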
# Sfp inh = qHTS Assay for Inhibitors of Bacillus subtilis Sfp phosphopantetheinyl transferase (PPTase). 4'-phosphopantetheinyl transferase ffp (Bacillus subtilis), Q9F4F7. Potency, µM, for inactives: largest response in the series, negative = inhibition, usual class: inhibitors. Biochemical Sfp PPTase activity, qHTS. 3.5% of 310,000 active. AID 1490, 2009;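 also: the enzyme is Sfp with the accession as filed and its product quenches rhodamine fluorescence; 0% = enzyme reaction without inhibitor and -100% = no enzyme wells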
#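 Step 1, compound plus 15 nM Sfp-PPTase, 15 min, room temperature. Step 2, add rhodamine-CoA (5 uM) and BHQ-2-YbbR (12.5 uM). Step 3, read 525/598 nm fluorescence at 0 and 30 min.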
# PLK1 PBD block = qHTS for Inhibitors of PLK1-PDB (polo-like kinase 1 - polo-box domain): Primary Screen; Plk1 PBD binding of FITC phosphopeptide, fluorescence polarization; Potency, µM, inactives show max response, negative = inhibition, actives largely listed as inhibitors; 2.8% of 360,000 active; also: series mostly up to about 57 µM; nearly all actives have a fitted effect of over 65% in size
# Starred values were filed as active, the others as inactive; ? = inconclusive; · = not tested or not shown; [ ] = another dose, or the depositor's remark. Calls follow the shape of the dose curve; as a rule, active = well fitted curve in the direction sought with a large enough effect; inconclusive = small, poorly fitted or top-dose-only effect, or another doubt; inactive = no such curve, though single readings can be large; an effect the other way counts as inactive or inconclusive. Unless noted, % is scaled to controls: 0 for no effect and ±100 for the full control effect; potency is read from the fitted curve at half-maximal effect.
SMILES,VDR inh,ALOX12 inh,Sfp inh,PLK1 PBD block
CC(=O)c1cc(F)c(N2CCN(C(=O)C(C)(C)C)CC2)cc1C,9%,3%,-10%,-6%
CC(C)OC(=O)C(CC(=O)O)N1CCOCC1 (stereo not given),-2%,5.6µM*,11%,0%
O=C(C[C@@H]1CCNC[C@@H]1Cc1cc(COc2ccccc2)on1)NCc1cccs1,·,-4%[176 µM],·,·
CN1C=CC=C/C1=C1\SC(=S)N(CC(=O)O)C1=O,0%,?,45µM*,-7%
CC(=O)c1cccc(NC(=O)CN2CCN(C)CC2)c1,·,14%,·,·
COCc1cc(C)nc(SCc2ccc(Cl)cc2)c1C#N,8%,1%,-15%,-3%
COc1ccc(S(=O)(=O)Nc2ccc3c(c2)C(=O)N([C@@H](C)CO)C[C@H](C)[C@H](CN(C)S(=O)(=O)c2ccc(F)cc2)O3)cc1,3%,48%,·,-15%
CCOP(=O)(OCC)C(C#N)=C1SCN(c2ccc(Cl)cc2)CS1,?,-36%,?,27µM*
CCOC(=O)N1CCN(C(=O)c2ccc3c(SCC(=O)O)c4c(nc3c2)CCCC4)CC1,-20%,·,14%,-14%
Cc1cc(C)c2cc(CN(Cc3ccc4c(c3)OCO4)Cc3nnnn3Cc3ccco3)c(=O)[nH]c2c1,14%,?,14µM*,-10%
Cc1cc(C)cc(NC(=O)C(NCCN2CCOCC2)c2ccccc2)c1 (stereo not given),?,407%,?,24µM*
O=C1C(Cl)=C(NCCc2ccccc2)C(=O)N1CCc1ccccc1,-2%,?,-5%,-7%
CSc1ccc(CN2CCC(n3nccc3NC(=O)c3ccccc3C)CC2)cc1,-21%,-18%,13%,30µM*
CCSc1nc2sc3c(c2c(=O)[nH]1)CCc1ccccc1-3,-21%,-7%,-10%,-17%
CCOC(=O)c1c(C)oc2c1c1c(c3ccccc32)OCN(CCCC(=O)O)C1,89µM*,?,-6%,11µM*
CCOC(=O)c1sc(NC(=O)c2cc(-c3ccccc3)nc3ccccc23)c(C#N)c1C,-19%,-15%,40µM*,3µM*
O=S(=O)(Nn1cnnc1)c1ccccc1Cl,-4%,?,3%,27µM*
O=C1CC2(CCN(C(=O)c3ccccc3)CC2)Oc2ccccc2N1,·,0%[6.33 µM],·,·
COc1ccc(C(=O)CSc2nnc(-c3cc4ccccc4cc3O)n2Cc2ccco2)cc1,-10%,-23%,13%,-11%
Cc1ccc(/C=N/NC(=O)C(C)Oc2cccc3ccccc23)o1 (stereo not given),-16%,-25%,56µM*,-19%
CN1CCc2c1nc1ccccc1c2N=C1CCCN1Cc1ccccc1,-20%,?,-8%,21µM*
Cc1c(NC(=O)C(C)OC(=O)Cc2ccc(F)cc2)c(=O)n(-c2ccccc2)n1C (stereo not given),-6%,14%,·,-8%
CCOc1ccc(C(CC(=O)O)NC(=O)COc2ccccc2)cc1OC (stereo not given),-3%,-13%,14%,-11%
O=C(C=Cc1ccccn1)c1ccccc1O,56µM*,?,·,21µM*
O=C(CCn1nnc2ccccc21)OCC(=O)c1ccc(Cl)c(Cl)c1,·,20%,·,·
SMILES,VDR inh,ALOX12 inh,Sfp inh,PLK1 PBD block
Cc1cc(C)c2cc(C(c3nnnn3C3CCCC3)N3CCOCC3)c(=O)[nH]c2c1 (stereo not given),-13%,0%,56µM*,0%
O=C(O)c1cccc(Cn2c(Cl)c(/C=N/Nc3ccccc3)sc2=O)c1,?,·,8.9µM*,?
COc1cc(/C=N/NC(=O)c2ccncc2)c([N+](=O)[O-])cc1OC,-14%,?,7%,0%
O=C(NC(=S)Nc1cccc([N+](=O)[O-])c1)c1ccccc1,-22%,47%,45µM*,-10%
COc1ccc(NS(=O)(=O)c2ccc(F)c(Cl)c2)cn1,79µM*,?,19%,?
COc1ccccc1-c1nccc(NCc2ccccc2)n1,-11%,22µM*,-4%,·
O=C(Nc1ccc(F)cc1)c1ccc(COc2ccccc2)cc1,-2%,-10%,29%,27µM*
Cn1cc(P(=O)(N2CCOCC2)N2CCOCC2)cc1P(=S)(N1CCOCC1)N1CCOCC1,?,-10%,20µM*,11µM*

# Source: PubChem BioAssay
